The nature of experiment [1]: CCTE_Simmons_MITO_inhib_resp_rate: CCTE's HepG2 Seahorse XF Respirometric Screening Assay at Inhibited Respiratory State [full ETC block], Simmons Lab (AID 2284006). Particulars: actives raise or lower the signal. The method, boiled down:
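This endpoint is the respiration rate remaining after rotenone/antimycin A block, in HepG2 cells on a Seahorse XF96. Chemicals spanned 125 nM–100 uM final, in three biological replicates. OCR was read every 6 minutes for 72 minutes and compared with DMSO vehicle.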

Experiment [2] in a line: CCTE_Simmons_MITO_viability: CellTiter-Glo Viability Assessment for CCTE's HepG2 Seahorse XF Respirometric Screening Assay [post-hoc], Simmons Lab (AID 2284007; active means hit-call score of the fitted dose curve at least 0.9, where 1 is the maximum). Put shortly:
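Luciferase-coupled ATP read-out after the Seahorse run: HepG2 cells treated 90 minutes with test chemical, 7-point series of 125 nM–100 uM final, in triplicate biological runs. Vehicle DMSO; dichlone as positive control over 8 concentrations.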
A general note: In ATP-based viability assays light output follows the ATP content of the culture.

Experiment [3] is described as follows: CCTE_Shafer_MEA_acute_spike_number: CCTE's Neural Acute Assay for Total Number of Spikes, Shafer Lab (AID 2284008).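 On AC50: curve fitted for decrease in spike count so AC50 reflects inhibitors.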 The method, boiled down:
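Rat primary cortical neurons on 48-well MEA plates, DIV 13 or 15, at 37 C. 40 min baseline then 40 min with compound (0.03-40 uM); spikes detected at 8x rms noise, expressed as percent change from baseline.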

Experiment [4] can be described thus: CCTE_Shafer_MEA_acute_firing_rate_mean: CCTE's Neural Acute Assay for Mean Firing Rate, Shafer Lab (AID 2284009).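 Further: analyzed for loss of signal so actives lower firing rate relative to DMSO.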 The method, boiled down:
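Spontaneous spiking of primary rat cortical networks, DIV 13/15, 37 C. Compound 0.03-40 uM, n ≥3 wells; 40 min baseline vs 40 min treated. Endpoint fitted in loss-of-signal direction against DMSO.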

Experiment [5] is described as follows: CCTE_Harrill_HTTr_Viability_MCF7: CCTE's 6-hour Cell Viability Assessment for the High-Throughput Transcriptomics (HTTr) Platform, in MCF-7 cells cultured in DMEM + 10% fetal bovine serum, Harrill Lab (AID 2284010). The method, boiled down:
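Propidium iodide exclusion, imaged by high-content analysis, gauged viability after a six-hour exposure across eight concentrations. Cells were MCF-7 grown in DMEM with 10% fetal bovine serum; fits run in both directions against DMSO.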

Experiment [6] in a line: CCTE_Harrill_HTTr_Apoptosis_MCF7: CCTE's 6-hour Apoptosis Assessment for the High-Throughput Transcriptomics (HTTr) Platform, in MCF-7 cells cultured in DMEM + 10% fetal bovine serum, Harrill Lab (AID 2284011). Put shortly:
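MCF-7 cells in DMEM + 10% FBS exposed 6 h to chemicals over an eight-point dilution series. Caspase-3/7 activation imaged by high-content CellEvent Green staining; fitted bidirectionally versus DMSO.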

The nature of experiment [7]: CCTE_Harrill_HTTr_CellCount_MCF7: CCTE's Cell Proliferation Assessment for the High-Throughput Transcriptomics (HTTr) Platform, Harrill Lab (AID 2284012; active means hit-call score of the fitted dose curve at least 0.9, where 1 is the maximum;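 further: cells exposed to compound for six hours; intended direction is loss of nuclei count meaning fewer cells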). The method, boiled down:
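Cell count from high-content imaging of Hoechst-labeled nuclei serves as viability/growth readout. Chemicals were applied to MCF-7 cells in eight concentrations for six hours, with fitting in both directions relative to DMSO.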

Experiment [8] can be described thus: CCTE_Shafer_MEA_acute_burst_number: CCTE's Neural Acute Assay for Single-Electrode Bursts, Shafer Lab (AID 2284013). The method, boiled down: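 Burst totals were derived with adaptive spike detection (8x rms threshold) on filtered signals from rat cortical cultures; change relative to pre-treatment baseline after 40-min compound exposure (0.03-40 uM) was fitted in the negative direction against DMSO.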

Experiment [9] in a line: CCTE_Shafer_MEA_acute_burst_duration_mean: CCTE's Neural Acute Assay for Mean Burst Duration, Shafer Lab (AID 2284014).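 Further: hits are decreases in mean burst duration relative to DMSO controls.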 The method, boiled down:
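Acute exposure of mature rat cortical networks (DIV 13 or 15) grown on microelectrode arrays to 0.03-40 uM compound. Mean burst duration compared with the 40-min pre-dose baseline over a 40-min post-dose recording at 37 C.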

A short description of experiment [10]: CCTE_Shafer_MEA_acute_per_burst_spike_number_mean: CCTE's Neural Acute Assay for Average Number of Spikes Per Burst, Shafer Lab (AID 2284015).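 Further: hits are decreases in mean spikes per burst versus baseline.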 Put shortly: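 We recorded spontaneous network firing of rat cortical neurons for 40 min before and 40 min during exposure to compound at 0.03-40 uM, at 37 C. Spikes were detected adaptively at 8x rms noise, and the change in average spikes per burst was fitted against DMSO.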

Experiment [11] is described as follows: CCTE_Shafer_MEA_acute_interburst_interval_mean: CCTE's Neural Acute Assay for Mean Interburst Interval, Shafer Lab (AID 2284016).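 Further: percent change of mean interburst interval versus each well's own pre-dose baseline; curves fitted for decrease in interburst interval relative to DMSO.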 The method, boiled down: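 MEA recording of spontaneous network bursting in primary rat cortical cultures; mean interburst interval was compared before and after a 40-min compound exposure (0.03-40 uM) and expressed as percent change, relative to DMSO.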

Experiment [12] can be described thus: CCTE_Shafer_MEA_acute_burst_percentage_mean: CCTE's Neural Acute Assay for Percentage of Spikes in a Burst, Shafer Lab (AID 2284017).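 On AC50: curve fitted for loss of signal so potency reflects decreased burst percentage.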 The method, boiled down:
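Compounds were tested at 0.03-40 uM on primary rat cortical neuron networks grown over microelectrodes, with at least three wells per compound. Spontaneous firing was recorded for 40 min before and 40 min after dosing, and the change in burst percentage was computed per well.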

The nature of experiment [13]: CCTE_Shafer_MEA_acute_per_network_burst_spike_number_mean: CCTE's Neural Acute Assay for Average Number of Spikes in a Network Burst, Shafer Lab (AID 2284019).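 On AC50: curve fitted for loss of signal so actives reduce spikes per network burst.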 The method, boiled down: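 Acute exposure of rat primary cortical networks (DIV 13/15) on MEAs; adaptive spike detection at 8x rms noise, 37 C. Percent change in spikes per network burst after 40 min with compound (0.03-40 uM), negative direction vs DMSO.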

The nature of experiment [14]: CCTE_Shafer_MEA_acute_per_network_burst_electrodes_number_mean: CCTE's Neural Acute Assay for Mean Number of Electrodes in a Network Burst, Shafer Lab (AID 2284021).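 Further: curves fitted for decreases only so hits reduce electrodes per burst.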 The method, boiled down:
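Rat primary cortical neurons on 48-well MEAs, DIV 13 or 15, were treated at 0.03-40 uM. Spikes were detected at 8x rms noise and recorded at 37 C. The mean electrodes per network burst in a 40 min exposure recording was expressed as percent change from a 40 min baseline.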

Experiment [15] in a line: CCTE_Shafer_MEA_acute_network_burst_percentage: CCTE's Neural Acute Assay for Percentage of Network Bursts, Shafer Lab (AID 2284022).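 Further: curves fitted for loss so actives lower network burst percentage.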 The method, boiled down: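 Rat primary cortical neuron networks on 48-well MEA plates, DIV 13 or 15, treated acutely with compound (0.03-40 uM, at least three wells). Percent of spikes within network bursts compared between 40-min recordings before and during exposure at 37 C, expressed as percent change.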

The nature of experiment [16]: CCTE_Shafer_MEA_acute_cross_correlation_area: CCTE's Neural Acute Assay for Area of Cross Correlation, Shafer Lab (AID 2284024).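 Further: curves fitted for loss of cross-correlation area so actives lower synchrony.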 Put shortly:
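Rat primary cortical neurons on 48-well MEA, DIV 13 or 15; compounds 0.03-40 uM. Baseline and post-exposure 40 min recordings at 37 C; percent change in area under pooled inter-electrode cross-correlation near zero lag, relative to DMSO.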

Experiment [17] can be described thus: CCTE_Shafer_MEA_acute_cross_correlation_HWHM: CCTE's Neural Acute Assay for Cross Correlation at Half Width at Half Maximum, Shafer Lab (AID 2284026).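 Further: hits are a decrease in cross-correlogram half width relative to DMSO.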 The method, boiled down: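 Rat primary cortical neurons on 48-well MEA plates; 40-min baseline and 40-min post-exposure recordings at 37 C on DIV 13 or 15, compounds 0.03-40 uM. Spikes detected at 8x rms noise; percent change in cross-correlogram HWHM per well vs baseline.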

Experiment [18] can be described thus: CCTE_Shafer_MEA_acute_synchrony_index: CCTE's Neural Acute Assay for Synchrony, Shafer Lab (AID 2284027).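 Further: network synchrony index of spontaneous spiking in primary rat cortical neurons on MEAs; fitted for loss of signal so actives lower synchrony relative to DMSO.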 Put shortly:
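The synchrony index is taken as percent change per well between a 40 min baseline and a 40 min recording with compound (0.03–40 uM), at 37C. Rat cortical cultures on multiwell MEAs at DIV 13 or 15, spike threshold 8× rms noise.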

“And” between values parts separate entries of the source, which are not always exact repeats. Equal values may be shown once. Records with an inconclusive call do not appear. Some structures have more than one record in an assay (separate samples or runs), and their calls can disagree. The source made the active and inactive calls. How the source made its calls, unless noted: active means hit-call score of the fitted dose curve at least 0.9, where 1 is the maximum; inactive means score below 0.9.

For 10 compounds, outcome and AC50 results are on record in PubChem BioAssay (EPA / NIEHS).

What is called AC50 is the midpoint of the concentration-response curve, whichever way the signal moves.

On to `NC(=O)N(O)[C@@H]1C=C[C@H](Oc2cccc(Oc3ccc(F)cc3)c2)C1`, for which the result in experiment [1], in experiment [2], in [3], in experiment [4], in experiment [5] and in [6] was inactive. In addition, the compound was classed as inactive in [7], in experiment [8], in experiment [13], in [14], in experiment [15] and in [16]. Moreover, the AC50 in experiment [9] is 18.5 µM (active); in [10] it was 10 µM (active); in experiment [11], 2.69 µM (active); in experiment [12], 12.9 µM (active); in experiment [17], 10 µM (active); in experiment [18], 10 µM (active).

With `Nc1cccc2c(N)cccc12`, the half-maximal activity concentration (AC50) in [1] was 39.8 µM (active). In addition, the result in [2] and in experiment [5] was inactive.

Take `CCc1nn(C2CCCCC2)c2cc(C3(C#N)CCC(C(=O)O)CC3)ccc12` (configuration not stated): the compound was classed as inactive in experiment [1], in [2], in experiment [5] and in experiment [7].

In the case of `O=c1c(-c2ccc(O)cc2)coc2cc(O)ccc12`, the AC50 in [3] was 3.28 µM (active); in [13] it was 4.06 µM (active); in experiment [17], 24.4 µM (active); in experiment [18], 12.2 µM (active). The call in experiment [4], in experiment [5], in experiment [7], in experiment [8], in experiment [9] and in experiment [10] was inactive. Further, the outcome in experiment [11], in experiment [12], in experiment [14], in experiment [15] and in [16] was inactive.

In the case of `O=C(O)c1ccccc1C(c1ccc(O)cc1)c1ccc(O)cc1`, the result in [3], in experiment [4], in [5], in experiment [8], in experiment [9] and in experiment [10] was inactive. In addition, the call in [11], in [14], in [15] and in experiment [17] was inactive. For the same compound, the concentration at half-maximal activity (AC50) in [12] was 20 µM (active); in [13], 20 µM (active); in [16] it was 20 µM (active); in [18], 7.86 µM (active).

As to `CCc1ccc(CCOc2ccc(CC3SC(=O)NC3=O)cc2)nc1` (configuration not stated), the compound was classed as inactive in [3], in experiment [4], in [5], in experiment [7], in experiment [8] and in experiment [9]. The outcome in experiment [10], in experiment [11], in experiment [12], in [13], in experiment [14] and in [15] was inactive. In addition, the compound was called inactive in experiment [16], in experiment [17] and in [18].

As to `CCCOC(=O)c1ccc(O)cc1`, the outcome in [1], in [2], in experiment [5] and in experiment [7] was inactive.

Turning to `CCC(=C(c1ccc(O)cc1)c1ccc(OCCN(C)C)cc1)c1ccccc1`, the outcome in experiment [3], in [4], in [5], in experiment [7], in [8] and in experiment [11] was inactive. The compound was classed as inactive in experiment [13], in [14], in experiment [15], in experiment [16] and in [17]. Also, the AC50 in experiment [6] was 35.7 µM (active); in experiment [9] it was 23 µM (active); in [10], 21 µM (active); in experiment [12], 20.6 µM (active); in experiment [18], 20.9 µM (active).

As to `CCCOc1sc(C(=O)N2CCC(c3cc(CN)ccc3F)CC2)c(C)c1Br`, the compound was called inactive in [3], in [4], in [8], in experiment [9], in [10] and in [11]. Further, the outcome in experiment [12], in experiment [13], in experiment [14], in experiment [15], in experiment [16] and in [17] was inactive. Further, in experiment [18], the compound was classed as inactive.

Regarding `CC#C[C@]1(O)CC[C@H]2[C@@H]3CCC4=CC(=O)CCC4=C3[C@@H](c3ccc(N(C)C)cc3)C[C@@]21C`, the AC50 in experiment [3] was 1.74 µM (active) and 2.84 µM (active); in experiment [4] it was 1.74 µM (active) and 2.84 µM (active); in experiment [8], 1.66 µM (active); in experiment [10], 32.9 µM (active); in experiment [11], 4.16 µM (active); in experiment [12], 16.3 µM (active) and 5.2 µM (active). Besides, the AC50 in [14] is 7.54 µM (active); in [15], 16.2 µM (active); in experiment [17], 20 µM (active) and 5.43 µM (active); in experiment [18] it was 16.2 µM (active) and 7.18 µM (active). For the same compound, the result in experiment [5], in experiment [7], in experiment [8], in [9], in [10] and in [11] was inactive. For the same compound, the compound was called inactive in experiment [13], in [14], in [15] and in experiment [16].
